Results taken from PubChem BioAssay (Tox21).
Inconclusive results are not listed. Activity calls are given as the source filed them. Unless noted, calls follow the shape of the full dose curve.

What was measured:
[1] = qHTS assay to identify small molecule agonists of the peroxisome proliferator-activated receptor delta (PPARd) signaling pathway - cell viability counter screen (AID 743211; active = well fitted curve in the direction sought with a large enough effect in the repeat runs; an effect the other way counts as inactive or inconclusive; also: nearly all actives have a fitted effect of over 55% in size); conditions: PPARd-bla HEK293H viability, CellTiter-Glo luminescence, 17 h; series mostly up to 62.6 µM
Summary of the method: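 Tox21 library compounds, delivered in DMSO, were incubated 17 h with PPARd-bla HEK293H cells; cytotoxicity was taken from CellTiter-Glo luminescence read 30 min after reagent addition.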

[2] = qHTS assay to identify small molecule antagonists of the peroxisome proliferator-activated receptor delta (PPARd) signaling pathway - cell viability counter screen (AID 743213; active = well fitted curve in the direction sought with a large enough effect in the repeat runs; an effect the other way counts as inactive or inconclusive; also: nearly all actives have a fitted effect of over 50% in size); conditions: PPARd-bla HEK293H viability, CellTiter-Glo luminescence, 17 h; series mostly up to 62 µM
Summary of the method: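 Agonist-stimulated (L165041, 300 nM final) HEK293H PPARd UAS-bla cells are exposed to compounds for 17 h at 37 C, and ATP-based luminescence (CellTiter-Glo) from the same wells reports cytotoxicity.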

[3] = molecular target: Bile acid receptor (Homo sapiens) (UniProt Q96RI1); test: qHTS assay to identify small molecule antagonists of the farnesoid-X-receptor (FXR) signaling pathway (AID 743217; active = well fitted inhibition curve with a large enough effect in the signal ratio in the repeat runs, not every such curve was filed as active; the % refers to the signal ratio); conditions: HEK293T FXR-UAS-bla, beta-lactamase ratio, CDCA-stimulated, 16 h; series mostly up to 62.6 µM
Sequence of Bile acid receptor (Homo sapiens) (Q96RI1 whole entry, looked up): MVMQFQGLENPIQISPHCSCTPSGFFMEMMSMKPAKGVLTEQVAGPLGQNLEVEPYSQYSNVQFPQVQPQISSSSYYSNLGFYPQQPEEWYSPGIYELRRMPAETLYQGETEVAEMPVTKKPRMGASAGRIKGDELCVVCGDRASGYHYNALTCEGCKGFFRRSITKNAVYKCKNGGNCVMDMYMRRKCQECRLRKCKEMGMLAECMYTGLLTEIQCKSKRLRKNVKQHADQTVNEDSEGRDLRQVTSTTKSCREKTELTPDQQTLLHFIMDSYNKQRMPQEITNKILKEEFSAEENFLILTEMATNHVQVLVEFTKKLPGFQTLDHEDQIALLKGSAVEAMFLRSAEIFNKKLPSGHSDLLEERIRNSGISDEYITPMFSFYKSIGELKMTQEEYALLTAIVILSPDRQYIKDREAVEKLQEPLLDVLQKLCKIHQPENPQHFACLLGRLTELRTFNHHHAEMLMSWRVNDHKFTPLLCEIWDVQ
Summary of the method: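 Antagonist mode: chenodeoxycholic acid at 50 uM final stimulates a UAS-driven beta-lactamase reporter in HEK 293T FXR-bla cells during 16 h, 37C compound exposure. Read-out is FRET substrate fluorescence after 2 h at room temperature.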

[4] = qHTS assay to identify small molecule agonists of the farnesoid-X-receptor (FXR) signaling pathway - cell viability counter screen (AID 743218; active = well fitted curve in the direction sought with a large enough effect in the repeat runs; an effect the other way counts as inactive or inconclusive; also: nearly all actives have a fitted effect of over 45% in size); conditions: FXR-bla HEK293T viability, CellTiter-Glo luminescence, 16 h; series mostly up to 62.6 µM
Summary of the method: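 Viability counter screen in the same wells: CellTiter-Glo luminescence, 30 min room-temperature incubation, measured after the beta-lactamase read. Cells were GeneBLAzer FXR-UAS-bla HEK 293T, compound-treated 16 h at 37C.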

[5] = qHTS assay to identify small molecule antagonists of the farnesoid-X-receptor (FXR) signaling pathway - cell viability counter screen (AID 743221; active = well fitted cell-killing curve with a large enough effect in the repeat runs, not every such curve was filed as active; also: nearly all actives have a fitted effect of over 50% in size); conditions: FXR-bla HEK293T viability, CellTiter-Glo luminescence, 16 h; series mostly up to 62.6 µM
Summary of the method: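 Cytotoxicity is taken from ATP luminescence (CellTiter-Glo, 30 min, room temperature) in FXR-bla HEK 293T cells previously incubated 16 h at 37 C with compound and chenodeoxycholic acid at 50 uM final.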

[6] = molecular target: Vitamin D3 receptor (Homo sapiens) (UniProt P11473); test: qHTS assay to identify small molecule agonists of the vitamin D receptor (VDR) signaling pathway (AID 743222); conditions: HEK293T VDR-UAS-bla, beta-lactamase FRET ratio, 16 h; series mostly up to 63.5 µM
Sequence of Vitamin D3 receptor (Homo sapiens) (P11473 whole entry, looked up): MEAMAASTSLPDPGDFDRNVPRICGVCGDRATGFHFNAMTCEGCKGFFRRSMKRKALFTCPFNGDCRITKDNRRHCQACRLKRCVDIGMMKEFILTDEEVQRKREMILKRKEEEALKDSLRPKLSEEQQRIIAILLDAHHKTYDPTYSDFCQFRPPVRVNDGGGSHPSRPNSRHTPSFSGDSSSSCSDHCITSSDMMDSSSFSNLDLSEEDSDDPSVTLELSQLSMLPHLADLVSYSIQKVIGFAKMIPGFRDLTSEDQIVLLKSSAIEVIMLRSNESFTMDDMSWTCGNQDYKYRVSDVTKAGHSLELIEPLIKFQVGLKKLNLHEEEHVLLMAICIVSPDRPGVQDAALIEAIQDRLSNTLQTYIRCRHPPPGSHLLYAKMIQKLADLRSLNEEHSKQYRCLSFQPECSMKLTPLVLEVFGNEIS
Summary of the method: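 Agonist mode, beta-lactamase reporter: fluorescence from LiveBLAzer B/G FRET substrate (2 h, room temperature) read after 16 h compound treatment at 37 C of VDR-bla cells, which were pre-incubated 4 h after seeding.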

[7] = qHTS assay to identify small molecule agonists of the NFkB signaling pathway (AID 1159509; active = well fitted curve in the direction sought with a large enough effect in the signal ratio in the repeat runs, not every such curve was filed as active; the % refers to the signal ratio); conditions: NFkB-bla ME-180 cells, beta-lactamase FRET ratio, 5 h; series mostly up to 61 µM
Summary of the method: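 Beta-lactamase reporter assay run in quantitative high-throughput format on an NF-kB-responsive ME-180 line, with 5 hr compound treatment and a FRET-based blue/green fluorescence readout.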

[8] = qHTS assay to identify small molecule agonists of the NFkB signaling pathway - cell viability counter screen (AID 1159515); conditions: NFkB-bla ME-180 viability, CellTiter-Glo luminescence, 5 h; series mostly up to 61 µM; also: nearly all actives have a fitted effect of over 55% in size
Summary of the method: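 Read by CellTiter-Glo luminescence (30 min, room temperature) in the wells also used for the beta-lactamase FRET read. ME-180 NFkB-bla cells at 2,000 per well were plated overnight, then exposed to compound for 5 hr at 37 C.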

[9] = qHTS assay to identify small molecule agonists of the endoplasmic reticulum stress response signaling pathway - cell viability counter screen (AID 1159517); conditions: ESRE-bla HeLa viability, CellTiter-Glo luminescence, 5 h; series mostly up to 61 µM;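 also: HeLa cells carrying an ER stress response element beta-lactamase reporter; nearly all actives have a fitted effect of over 50% in size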
Summary of the method: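 Steps: seed 1,500 ESRE-bla HeLa cells per well; incubate overnight at 37 C, 5% CO2; add compounds in DMSO for 5 hr; run FRET substrate 2 hr RT; add CellTiter-Glo, wait 30 min, read luminescence.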

[10] = qHTS assay to identify small molecule antagonists of the retinoid-related orphan receptor gamma (ROR-gamma) signaling pathway - cell viability counter screen (AID 1159520; active = well fitted curve in the direction sought with a large enough effect in the repeat runs; an effect the other way counts as inactive or inconclusive; also: nearly all actives have a fitted effect of over 50% in size); conditions: Tet-on RORgamma CHO cells viability, ATP luminescence, 16 h; series mostly up to 92.4 µM
Summary of the method: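 Tet-on ROR gamma CHO cells were given compounds for 2 hr, then doxycycline hyclate at 1 uM final, and incubated 16 hr at 37 C. Viability was measured as ATP content by CellTiter-Glo luminescence.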

[11] = molecular target: Nuclear receptor ROR-gamma (Homo sapiens) (UniProt P51449); test: qHTS assay to identify small molecule antagonists of the retinoid-related orphan receptor gamma (ROR-gamma) signaling pathway (AID 1159521; active = well fitted curve in the direction sought with a large enough effect in the repeat runs; an effect the other way counts as inactive or inconclusive); conditions: Tet-on RORgamma CHO cells, RORE-luciferase, 16 h; series mostly up to 92.4 µM
Summary of the method: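 Inducible-expression reporter assay: doxycycline (1 uM final) switched on RORγ in CHO cells bearing a ROR response element-luciferase construct, with test compounds present from 2 h beforehand. Decreased luminescence after 16 h defined antagonist activity.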

[12] = qHTS assay to identify small molecule agonists of the AP-1 signaling pathway - cell viability counter screen (AID 1159525); conditions: ME-180 AP-1-bla cells viability, ATP luminescence, 5 h; series mostly up to 76.8 µM; also: nearly all actives have a fitted effect of over 55% in size
Summary of the method: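 Same-well cytotoxicity counter screen of the Tox21 10K library in ME-180 cells. The readout is ATP-dependent luminescence after 5 h compound treatment. Data are normalised to DMSO and tetra n-octyl ammonium bromide controls.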

[13] = qHTS assay to identify small molecule agonists of the AP-1 signaling pathway (AID 1159526); conditions: ME-180 (cervical carcinoma) AP-1-bla reporter, beta-lactamase FRET ratio, 5 h; series mostly up to 76.8 µM
[14] = molecular target: Peroxisome proliferator-activated receptor delta (Homo sapiens) (UniProt Q03181); test: qHTS assay to identify small molecule agonists of the peroxisome proliferator-activated receptor delta (PPARd) signaling pathway (AID 743212); conditions: HEK293H PPARd-UAS-bla, beta-lactamase FRET ratio, 17 h; series mostly up to 62.6 µM
Sequence of Peroxisome proliferator-activated receptor delta (Homo sapiens) (Q03181 whole entry, looked up): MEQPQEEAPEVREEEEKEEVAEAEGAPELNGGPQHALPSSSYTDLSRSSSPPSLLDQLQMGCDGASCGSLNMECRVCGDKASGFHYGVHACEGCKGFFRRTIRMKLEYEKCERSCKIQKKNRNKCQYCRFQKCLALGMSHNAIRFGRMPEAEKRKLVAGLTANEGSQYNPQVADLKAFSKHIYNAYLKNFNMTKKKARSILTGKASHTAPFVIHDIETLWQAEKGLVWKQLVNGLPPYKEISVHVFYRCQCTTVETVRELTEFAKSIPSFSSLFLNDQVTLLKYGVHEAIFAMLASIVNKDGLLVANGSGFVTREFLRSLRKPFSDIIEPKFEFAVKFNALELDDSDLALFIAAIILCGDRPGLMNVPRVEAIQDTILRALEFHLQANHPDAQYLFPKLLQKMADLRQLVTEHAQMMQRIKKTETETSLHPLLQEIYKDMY
Summary of the method: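 Read-out: beta-lactamase FRET fluorescence after 2 h room-temperature incubation with LiveBLAzer B/G substrate. Cells were HEK293H carrying a UAS-bla reporter for PPARd, treated at 37 C with DMSO-dissolved compounds.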

[15] = molecular target: Peroxisome proliferator-activated receptor delta (Homo sapiens) (UniProt Q03181); test: qHTS assay to identify small molecule antagonists of the peroxisome proliferator-activated receptor delta (PPARd) signaling pathway (AID 743215; active = well fitted inhibition curve with a large enough effect in the signal ratio in the repeat runs, not every such curve was filed as active; the % refers to the signal ratio); conditions: HEK293H PPARd-UAS-bla, beta-lactamase FRET ratio, antagonist, 17 h; series mostly up to 62 µM
Summary of the method: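 Agonist L165041 (300 nM final) added with compound to PPARd-bla HEK293H UAS-bla reporter cells; 17 h incubation at 37 C. Read-out: LiveBLAzer FRET substrate, 2 h at room temperature, fluorescence intensity.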

[16] = molecular target: Vitamin D3 receptor (Homo sapiens) (UniProt P11473); test: qHTS assay to identify small molecule antagonists of the vitamin D receptor (VDR) signaling pathway (AID 743223; active = well fitted inhibition curve with a large enough effect in the signal ratio in the repeat runs, not every such curve was filed as active; the % refers to the signal ratio); conditions: VDR-UAS-bla HEK293T, beta-lactamase FRET ratio, 16 h; series mostly up to 61 µM
Summary of the method: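 Quantitative HTS in VDR-bla reporter cells stimulated with 1alpha,25-dihydroxyvitamin D3, 3 nM final. Compound exposure 16 h, 37C, 5% CO2. Read-out: beta-lactamase FRET substrate fluorescence, 2 h RT.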

[17] = qHTS assay to identify small molecule agonists of the vitamin D receptor (VDR) signaling pathway - cell viability counter screen (AID 743224; active = well fitted curve in the direction sought with a large enough effect in the repeat runs; an effect the other way counts as inactive or inconclusive; also: nearly all actives have a fitted effect of over 50% in size); conditions: VDR-bla HEK293T viability, CellTiter-Glo luminescence, 16 h; series mostly up to 62.6 µM
Summary of the method: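 Counter screen run in the same wells as the VDR-bla reporter assay: CellTiter-Glo luminescence, 30 min at room temperature, after 16 h compound treatment at 37C of cells pre-plated for 4 h.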

[18] = qHTS assay to identify small molecule antagonists of the vitamin D receptor (VDR) signaling pathway - cell viability counter screen (AID 743225; active = well fitted curve in the direction sought with a large enough effect in the repeat runs; an effect the other way counts as inactive or inconclusive; also: nearly all actives have a fitted effect of over 50% in size); conditions: VDR-bla HEK293T viability, CellTiter-Glo luminescence, 16 h; series mostly up to 61 µM
Summary of the method: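 Same-well multiplex: following 16 h treatment of HEK 293T cells carrying a UAS-driven beta-lactamase reporter with compound and agonist (3 nM final), and a 2 h FRET substrate step, CellTiter-Glo was added and luminescence read after 30 min.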

[19] = molecular target: Bile acid receptor (Homo sapiens) (UniProt Q96RI1); test: qHTS assay to identify small molecule agonists of the farnesoid-X-receptor (FXR) signaling pathway (AID 743220; active = well fitted activation curve with a large enough effect in the signal ratio in the repeat runs, not every such curve was filed as active; the % refers to the signal ratio); conditions: HEK293T FXR-UAS-bla, beta-lactamase FRET ratio, 16 h; series mostly up to 62.6 µM
Summary of the method: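 FXR-UAS-bla HEK 293T cells carrying a UAS-driven beta-lactamase reporter were plated for 5 h at 37C/5% CO2, then exposed to DMSO-dissolved Tox21 10K compounds for 16 h at 37C. A LiveBLAzer B/G FRET substrate was loaded for 2 h at room temperature before fluorescence reading.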

Measured: Potency

Fc1ccc(C2(Cn3cncn3)OC2c2ccccc2Cl)cc1 (stereo not given)
not listed: [14] | [15] | [16] | [17] | [18] | [19]
inactive: all other assays above

NC(=O)O
not listed: [1] | [3] | [19]
inactive: all other assays above

CCCCOC(=O)[C@@H](C)Oc1ccc(Oc2ccc(C#N)cc2F)cc1
not listed: [3] | [4] | [13] | [15] | [17] | [18] | [19]
inactive: all other assays above

c1cc2c(c(N3CCNCC3)c1)OCCO2
not listed: [3] | [12] | [17] | [19]
inactive: all other assays above

CCC1(c2ccccc2)C(=O)NC(=O)NC1=O
not listed: [3] | [19]
inactive: all other assays above

C#C[C@]1(O)C=C[C@H]2[C@@H]3CCC4=CC(=O)CC[C@@H]4[C@H]3CC[C@@]21CC
not listed: [3] | [10] | [11] | [15] | [16] | [17] | [19]
inactive: all other assays above

NC(=O)c1cc([N+](=O)[O-])cc([N+](=O)[O-])c1
not listed: [1] | [3] | [10] | [17] | [18] | [19]
inactive: all other assays above

CCC(C)n1c(=O)[nH]c(C)c(Br)c1=O (stereo not given)
not listed: [4] | [14] | [15]
inactive: all other assays above

CNC(=O)Oc1ccccc1C1OCCO1
not listed: [4] | [10] | [11] | [17]
inactive: all other assays above

C=C(C)CN(CC)c1c([N+](=O)[O-])cc(C(F)(F)F)cc1[N+](=O)[O-]
not listed: [3] | [10] | [16] | [19]
inactive: all other assays above

CCOP(=S)(OCC)Oc1nc(Cl)n(C(C)C)n1
not listed: [1] | [2] | [3] | [14] | [15] | [18] | [19]
inactive: all other assays above

O=C(CCN1CC1)OCC(CO)(COC(=O)CCN1CC1)COC(=O)CCN1CC1
not listed: [4] | [6] | [14] | [15] | [16]
inactive: all other assays above

CC1CCC(=O)O1 (stereo not given)
not listed: [3] | [17] | [19]
inactive: all other assays above

CCS(=O)(=O)C(C)(C)S(=O)(=O)CC
not listed: [4] | [14] | [15]
inactive: all other assays above

CNC(=O)N(C)c1nc2ccccc2s1
not listed: [4] | [16]
inactive: all other assays above

CCOC(=O)C1(c2ccccc2)CCN(CCc2ccc(N)cc2)CC1
not listed: [2] | [3] | [18] | [19]
inactive: all other assays above

OC(Cn1cncn1)(c1ccc(F)cc1)c1ccccc1F (stereo not given)
not listed: [3] | [10] | [19]
inactive: all other assays above
